# Screening results from PubChem.
# Shown are actives, neighbours in structure and some others; about 3% of the full set was active somewhere.
# DRD3 antagonist – blocks the human D3 dopamine receptor; P35462; D3R cells, DiscoveRx beta-arrestin luminescence, antagonist mode; stronger effect = lower value; max response, negative = inhibition, %; actives 2.5% (n = 360,000); in the data active = max response below about -50%; inconclusive = no clear call, values can overlap the other calls; also: % is scaled to controls: 0 for no effect and ±100 for the full control effect
# Target sequence (P35462 whole entry, looked up): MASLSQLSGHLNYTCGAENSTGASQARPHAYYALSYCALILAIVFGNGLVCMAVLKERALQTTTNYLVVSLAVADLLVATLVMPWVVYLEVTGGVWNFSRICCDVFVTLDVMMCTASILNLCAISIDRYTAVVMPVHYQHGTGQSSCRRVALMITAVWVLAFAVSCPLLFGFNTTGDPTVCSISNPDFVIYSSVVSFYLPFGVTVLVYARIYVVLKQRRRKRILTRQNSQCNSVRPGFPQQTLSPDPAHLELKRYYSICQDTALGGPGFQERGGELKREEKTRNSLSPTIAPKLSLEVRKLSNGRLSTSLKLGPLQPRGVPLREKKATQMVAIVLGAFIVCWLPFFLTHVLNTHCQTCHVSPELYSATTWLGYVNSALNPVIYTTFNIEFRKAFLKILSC
#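 Cells plated overnight at 1500 cells/well, then exposed to library compounds with dopamine controls for 90 minutes at 37 degrees C. DiscoveRx reagent added for 30–60 minutes at room temperature; luminescence read, quantitative HTS format.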
# Nrf2 activator – Nrf2 pathway activation. AREc32 ARE-luciferase reporter (MCF7-derived line), luminescence, 24 h. Potency, µM (doses to about 46.1 µM), for the others: at the top dose activation, most hits filed as activators. actives 0.31% (n = 410,000). AID 624171; also: potency is read from the fitted curve at half-maximal effect; % of control where 0% means no effect; nearly all actives have a fitted effect of over 65% in size
#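 ARE-driven firefly luciferase activity in AREc32 cells measured after a 24 hr compound exposure at 37 deg C, using Steady-Glo reagent and a 30 min room-temperature hold.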
# DRD3 agonist – agonists of human D3 dopamine receptor; P35462; max activation, %; actives 0.58% (n = 410,000); D3R DiscoveRx beta-arrestin cells, luminescence, 90 min; in the data active = max activation above about 30%; also: 0% is about no effect
#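 Cells at 1500/well, incubated overnight, then treated with pinned compounds (dopamine as control) for 90 min at 37 degrees C. DiscoveRx reagent added for 30 - 60 minutes at room temperature; luminescence read.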
# GRP78 ERSR act – induces the endoplasmic reticulum stress response in human glioma cells | U87-MG GRP78 promoter luciferase reporter, 16 h | Potency, µM, for the others: at the highest dose activation, most hits filed as activators | actives 0.02% (n = 420,000) | AID 602332; also: potency is read from the fitted curve at half-maximal effect; series mostly up to about 76 µM; % of control where 0% means no effect; nearly all actives have a fitted effect of over 35% in size
#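 Stably transfected U87-MG human glioma cells carrying a GRP78-based luminescent sensor were seeded at 1000 cells/well, pin-dosed with compounds and incubated 16 h. Luciferase reagent was then added, and end-point luminescence was read after 10 min at room temperature.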
# * hit, by the source's call; ? = inconclusive; / = no result shown. Unless noted, calls follow the shape of the dose curve; as a rule, active = well fitted curve in the direction sought with a large enough effect; inconclusive = small, poorly fitted or top-dose-only effect, or another doubt; inactive = no such curve, though single readings can be large; an effect the other way counts as inactive or inconclusive.
SMILES,DRD3 antagonist,Nrf2 activator,DRD3 agonist,GRP78 ERSR act
O=C(CSc1nnc(C2CC2)n1C1CC1)c1cccs1,6,0%,-2,6%
Cn1c(C(=O)N2CCN(Cc3ccc4c(c3)OCO4)CC2)cc2sccc21,-96*,0%,-32,-4%
OCC1(O)OC[C@@H](O)[C@H](O)[C@@H]1O (some centres not stated),/,/,/,-4%
CC(C)N1C[C@@H](Sc2ccccn2)C[C@H]1C(=O)Nc1ccc2c(c1)Nc1ccccc1CC2,/,/,/,-1%
CN(C)CCNC(=O)c1cccc(-c2cc(NC=O)c3ncc(-c4cccc(C(F)(F)F)c4)n3c2)c1,-52*,-3%,-23,-10%
COc1ccc(Nc2ccc3c(c2)=NC2(CCCCC2)[N+]=3[O-])cc1,-68*,-4%,0,-13%
Cc1cc(Cl)c(S(=O)(=O)N/N=C/c2ccc3c(c2)OCO3)c(Cl)c1,?,5%,-15,3%
CC(C)OC(=O)c1ccccc1C(=O)c1ccc(N)c([N+](=O)[O-])c1,-3,0%,0,-3%
COc1cccc(N=Nc2ccc3cccnc3c2O)c1,-139*,-1%,-21,-4%
CCOCCc1nn2c(=O)cc(COC(=O)C(CC)c3ccccc3)nc2s1 (configuration not stated),/,5%,4,-4%
CCN(CC)c1ccc(NC(=O)CN2CCN(S(=O)(=O)c3ccc(C(C)C)cc3)CC2)cc1,/,0%,1,-2%
O=C(NCCCN1CCc2ccccc2C1)C1CCN(S(=O)(=O)N2CCC3(CC2)OCCO3)CC1,-65*,0%,-12,-4%
C=C(C)Cn1c(SCC(=O)c2ccccc2)nc2sc3c(c2c1=O)CCCC3,/,0%,1,1%
CCOC(=O)C(=O)/C(C#N)=C/Nc1ccccc1,-57*,0%,1,-2%
Cc1c(C(=O)N(C)C2CCOC2)sc2ncnc(NCc3ccc4c(c3)OCO4)c12 (configuration not stated),/,/,/,-3%
Cc1cc(-c2nn(-c3ccccc3F)cc2CN2CCN(c3ccccn3)CC2)c(C)s1,-79*,0%,-19,-2%
CN(C)S(=O)(=O)N1CCN(S(=O)(=O)c2ccc3ccccc3c2)CC1,-20,-1%,7,-4%
CS(=O)(=O)c1ccc(C(=O)OCC(=O)NCc2cccs2)cc1[N+](=O)[O-],-60*,-3%,-11,-14%
CC1(C)N=C(c2cccc(F)c2)C(=O)N1,16,0%,43*,-4%
Cc1ccccc1NC(=O)Cn1cc(S(=O)(=O)c2ccccc2)c(=O)c2ccccc21,/,0%,2,-3%
COc1ccc(Cl)cc1Cn1c(C)c(C(=O)NCc2ccc(C#N)cc2)sc1=O,-50*,0%,-1,-1%
CC(=O)Nc1ccc(S(=O)(=O)Nc2cc(C)on2)cc1,/,/,3,-3%
CN(CCC(=O)Nc1ccc(Cl)cc1)Cc1ccccc1,-97*,3%,-23,-1%
CN(C)CCOc1ccc(C(C)(C)c2ccccc2)cc1,0,0%,5,-4%
COc1ccc(-c2csc3ncnc(Nc4ccccc4)c23)cc1,/,0%,0,-3%
SMILES,DRD3 antagonist,Nrf2 activator,DRD3 agonist,GRP78 ERSR act
O=C(NC(=O)N1CCN(c2cccc(Cl)c2)CC1)c1ccc(Cl)cc1,?,3%,-9,5%
CCC(C)NCCOCCOc1cc(C)c(Cl)c(C)c1 (configuration not stated),?,4%,-10,-5%
CCN(CC)CCNC(=O)c1cc([N+](=O)[O-])c(N(C)C)cc1OC,-93*,-1%,-22,1%
O=C1Cc2ccccc2Sc2cc(OCCCN3CCCCC3)ccc21,-53*,2%,-6,-4%
Cc1ccccc1N1C(S)=C(C#N)C(=O)NC1c1cccs1 (configuration not stated),-73*,0%,-2,1%
COc1ccc(OCC(=O)Nc2cc(-c3nn(C)c(=O)c4ccccc34)ccc2OC)cc1,-62*,1%,4,-2%
O=C(Cc1ccccc1)N[C@@H]1c2ccccc2CC[C@@H]1OCc1ccccc1,-90*,0%,-20,-6%
CN(C)c1ccc(C(=S)N2CCN(Cc3ccccc3)CC2)cc1,-50*,0%,-19,1%
CCC(=O)NC(c1cc(Cl)c2cccnc2c1O)C1CC1 (configuration not stated),/,0%,/,-4%
CCOC(=O)Cn1c(=O)oc2cc(S(=O)(=O)N3CCN(c4cccc(Cl)c4)CC3)ccc21,/,0%,10,-5%
Cc1cccc(C)c1OCC(=O)N/N=C/C=C/c1ccco1,21,1.6µM*,2,8%
O=C(C1CCN(S(=O)(=O)c2cccc3cccnc23)CC1)N1CCc2ccccc21,-53*,0%,1,-3%
COc1cccc(CN2CCCC(c3nc(-c4ccncc4)ncc3-c3ccccc3)C2)c1O (configuration not stated),/,/,/,-1%
CS(=O)c1nc(-c2ccc(Br)cc2)cc(-c2ccccc2)c1C#N (configuration not stated),-56*,0%,-3,-1%
CCCCCc1cc(=O)oc2c(C(CCN3CCCC3)c3ccc(N(C)C)cc3)c(OC)cc(OC)c12 (configuration not stated),?,-3%,-36,-12%
CCC(C)N(CC(=O)Nc1cccc(C)c1C)C(=O)CCl (configuration not stated),-7,7.9µM*,3,-7%
CN1C/C(=C/c2ccccc2[N+](=O)[O-])C(=O)/C(=C\c2ccccc2[N+](=O)[O-])C1,-90*,28%,-27,-12%
CC1=C(C(=O)NCc2ccc(Cl)cc2)C2(CCCCCC2)OC1=O,/,3%,-12,-1%
CC[N+]1(CC(=O)c2ccc(Cl)cc2)CCCCC1,/,/,/,-4%
O=C(N/N=C/c1ccccc1)c1[nH]c2ccc(Br)cc2c1-c1ccccc1,-89*,-1%,-19,0%
Cn1cnc([N+](=O)[O-])c1S(=O)(=O)c1ccc(Cl)cc1,-68*,-2%,-25,-16%
CC(=O)c1ccc(C(=O)N2CCc3c(cnc(C)c3CNC(=O)c3ccc4c(c3)OCO4)C2)s1,/,/,/,-5%
CCOC(=O)c1ccccc1NC(=O)c1cccs1,25,0%,-1,-2%
Cc1ccc(-c2nc(CCNC(=O)C(=O)Nc3ccc(C)c(C)c3)cs2)cc1,/,0%,10,-2%
O=[N+]([O-])c1c(Nc2ccccc2O)cc(Cl)c2nonc12,-140*,-2%,-33,-14%
Cc1ccccc1NC(NC(=O)OCCn1c([N+](=O)[O-])cnc1C)C(Cl)(Cl)Cl (configuration not stated),-63*,0%,-5,-6%
N#CC1(c2ccccc2)CCC(NCCc2ccccc2)CC1 (configuration not stated),-54*,-2%,-18,-1%
CC(C)(C)c1ccc(OCCCN2CCCC2)cc1,-11,0%,-2,-4%
CN1CCc2cccc3c2C1Cc1ccc(O)c(O)c1-3 (configuration not stated),65,7%,123*,-6%
Cc1ccc(C)n1-c1ccc(C(=O)NC2CCN(Cc3ccccc3)CC2)cc1,-52*,14%,-49,-3%
